Screens deposited in PubChem BioAssay by several laboratories.
IDE act: activators of human insulin-degrading enzyme in cells; hit rate 0.073% among 340,000; AID 493087; activation, % at 5.96 µM; HEK cells, FAbeta-B cleavage, fluorescence polarization; 0% vehicle, 100% cell-free pure enzyme wells; P14735;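 active = activation above the mean of all tested compounds plus 3 SD, set per screening campaign, cut at about 17% in these data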
Exocytosis inh: blocks lytic granule exocytosis; hit rate 0.66% among 360,000; TALL-104 LAMP-1 surface exposure, flow cytometry; cells stimulated with thapsigargin and PMA; AID 651702; inhibition, % at 10 µM;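 active = inhibition above about 55%, limit read from the data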
IDE inh: cellular human IDE inhibition | inhibition, % at 5.59 µM | hit rate 0.41% among 320,000 | HEK cells, FAbetaB cleavage, fluorescence polarization | AID 434962 | P14735;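 active = percent inhibition above the average of all tested compounds plus 3 SD, set per screening campaign, cut at about 16% in these data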;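 also: IDE supplied by intact live HEK cells; FP after avidin binding of uncleaved biotin substrate so inhibition keeps polarization high; 0% = DMSO wells and 100% = 60 µM reference IDE inhibitor Ii1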
PP1 counter: blocks human PP1-alpha phosphatase, a PP5 counter-screen. purified PP1alpha, OMFP fluorescence. inhibition, % at 6.7 µM. hit rate 0.9% among 320,000. AID 2235;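 active = inhibition above the mean inhibition of all tested compounds plus 3 SD, computed separately for each screening campaign, cut at about 15% in these data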
Target sequence (P62136 whole entry, looked up): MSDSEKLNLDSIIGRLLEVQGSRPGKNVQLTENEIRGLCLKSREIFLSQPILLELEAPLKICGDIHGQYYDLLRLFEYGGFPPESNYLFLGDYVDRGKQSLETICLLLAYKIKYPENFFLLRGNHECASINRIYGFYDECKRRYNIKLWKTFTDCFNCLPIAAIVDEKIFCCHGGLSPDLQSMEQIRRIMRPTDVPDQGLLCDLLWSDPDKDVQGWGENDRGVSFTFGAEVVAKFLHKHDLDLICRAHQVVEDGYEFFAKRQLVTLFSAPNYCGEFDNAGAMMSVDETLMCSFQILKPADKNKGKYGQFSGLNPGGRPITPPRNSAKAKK
SKKanGAS inh: SKKanGAS growth inhibition | S. pyogenes SKKanGAS, kanamycin growth, BacTiter-Glo, 6 h | inhibition, % at 7.5 µM | hit rate 1.3% among 300,000;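 active = mean replicate score, as percent of positive control median, at least 50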;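 also: strain carries kanamycin resistance gene driven by streptokinase promoter and grows in 40 µg/ml kanamycin; loss of luminescence reflects streptokinase promoter inhibition or plain growth inhibition; 0% = median of DMSO wells and 100% = positive control at its reference dose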
PP5 inh: PP5 (human) phosphatase inhibition; inhibition, % at 6.7 µM; P53041; hit rate 0.18% among 320,000; purified PP5c, OMFP substrate fluorescence;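 active = inhibition above the campaign's mean inhibition across all tested compounds plus 3 SD, cut at about 9.5% in these data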;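 also: 0% = DMSO only and 100% = 100 µM cantharidin control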
* marks the source's active call; other numbers are inactive results; / = not tested or not shown. Hits are enriched below; roughly 2.8% of the tested compounds scored in any of these assays.

SMILES | IDE act | Exocytosis inh | IDE inh | PP1 counter | SKKanGAS inh | PP5 inh
O=C(Nc1nccs1)c1cn(-c2ccccc2)nc1-c1ccccc1 | 1 | -1 | -2 | 3 | 22 | 5
Cc1cc(Br)c(OCc2ccc(C(=O)N/N=C3\CC4CC=CC34)cc2)c(Br)c1 (centres undefined) | -1 | -1 | 1 | 10 | 68* | 3
CCCCNC(=O)c1onc(CSc2ccc(Cl)cc2)c1C(=O)NCCCC | -12 | 70* | 3 | 3 | 10 | 5
Oc1ccc2ccccc2c1/C=N/c1nc2c(s1)CCCC2 | 3 | 18 | 3 | 2 | -3 | 0
O=C(O)/C=C/c1ccc(S(=O)(=O)NCc2cccnc2)cc1 | 4 | 20 | 0 | -4 | -4 | 1
Oc1ccc(N=Nc2ccccc2C(F)(F)F)c2cccnc12 | 2 | -9 | -1 | 10 | 98* | 0
COC(=O)CCCn1cc(CN(C)C2CN(Cc3cn(CCCC(=O)OC)nn3)S(=O)(=O)C2)nn1 (centres undefined) | / | -1 | / | / | / | /
CCOC(=O)c1c(Nc2ccccc2)sc(/C=C2\C=Nc3ccccc32)c1O | 6 | -4 | 11 | 9 | -2 | 2
O=C(Nc1ccccc1)C1=C(O)CC(c2ccc(Cl)cc2)N2CCN=C12 (centres undefined) | -6 | 0 | 7 | 5 | 18 | 2
CC1=Nc2cccc3cccc(c23)N1 | -2 | 20 | 2 | 4 | 3 | 1
Cc1nc2c(-c3ccc(Cl)cc3)c(C)[nH]n2c(=O)c1Cc1ccccc1 | 0 | -1 | 7 | 6 | 99* | 3
CS(=O)(=O)N1CCC(Oc2cccc(C(=O)NCCCC3CCCC3)c2)CC1 | 0 | 0 | 0 | -4 | 2 | 5
COCc1nnc(NC(=O)c2ccc(S(=O)(=O)N3CCCc4ccccc43)cc2)o1 | -1 | -1 | -4 | 17* | 21 | 1
CCOC(=O)c1c(SCCN2CCCCC2)n(-c2ccccc2)c(=S)n(-c2ccccc2)c1=O | 2 | 69* | / | / | / | /
CC(C)(C)c1ccc(OCCC(=O)OCC(=O)Nc2ccc(N3CCOCC3)cc2)cc1 | 1 | 16 | -1 | -4 | 21 | 3
O=C(O)CCCC[C@@H]1SC[C@@H]2NC(=O)N[C@@H]21 | 64* | 0 | -29 | -1 | 4 | 3
CS(=O)(=O)c1ccc(Sc2nc3ccccc3[nH]2)c([N+](=O)[O-])c1 | 5 | 0 | -7 | -1 | -3 | -3
CC(C)(C)NCC(=O)N/N=C/c1ccc(OCc2ccccc2)cc1 | -11 | 7 | 16* | 2 | 1 | 1
CCc1oc2ccccc2c1C(=O)c1cc(Br)c(O)c(Br)c1 | 5 | 2 | 8 | 12 | 50* | 1
COc1cc2c3c(c1OC)C(=O)CC3CCCC2 (centres undefined) | / | -8 | / | / | / | /
COc1cccc(CNC(=O)[C@@H]2CCCN2C(=O)[C@@H]2CCCN2)c1 | / | -2 | / | / | / | /
CN(C=O)c1ccc(CSc2ccccc2)cc1 | 4 | -7 | / | / | / | /
COc1cc(OC)cc(-c2c(C#Cc3ccsc3)c3cc(-c4ccc(C(N)=O)cc4)ccc3n2C)c1 | 7 | 94* | -4 | -4 | / | 0
C=CCn1nnnc1SCC(=O)Nc1cccc(C(F)(F)F)c1 | 0 | -9 | -1 | -1 | -2 | 3
CC[C@H]1OC(=O)[C@H](C)[C@@H](O[C@H]2C[C@@](C)(OC)[C@@H](O)[C@H](C)O2)[C@H](C)[C@@H](O[C@@H]2O[C@H](C)C[C@H](N(C)C)[C@H]2O)[C@](C)(O)C[C@@H](C)CN(C)[C@H](C)[C@@H](O)[C@]1(C)O | 3 | 1 | -1 | -3 | 110* | -2
SMILES | IDE act | Exocytosis inh | IDE inh | PP1 counter | SKKanGAS inh | PP5 inh
CCOc1ccc(NC(=O)c2cc3ccccc3cc2OC)cc1 | -2 | 0 | 10 | -1 | -1 | 4
C[C@@H](C(=O)NC1CCCC1)N1C(=O)N2CCc3c([nH]c4ccccc34)[C@@]2(C)C1=O | 9 | 0 | -4 | -4 | -4 | 4
COc1ccc(CNc2nc3c(c(=O)n(Cc4ccc(Br)cc4)c(=O)n3C)n2C)cc1 | 0 | -1 | -2 | 1 | 54* | 2
Oc1ccc(Cl)cc1-c1cc(-c2cccc(Br)c2)n[nH]1 | -6 | 40 | 0 | 0 | 54* | 2
CC1(C)CC(c2nc(-c3ccc(Cl)cc3)cs2)CCS1 (centres undefined) | 4 | -2 | 3 | -1 | 65* | 2
CCc1ccc(-c2cc(C)no2)cc1S(=O)(=O)N1CCN(c2ccc(C(C)=O)cc2)CC1 | 4 | 6 | 2 | 15* | -1 | 1
CCCCN1C(=O)C(C#N)CC2=C1CC(C)(C)CC2=O (centres undefined) | 0 | -2 | / | / | / | /
CC(SCC(=O)Nc1ccc(F)cc1)c1nc2ccccc2c(=O)[nH]1 (centres undefined) | 6 | 11 | 0 | 0 | -5 | 1
CC12CCC(C(=O)Nc3cccc(Cl)c3Cl)([C@H](Br)C1=O)C2(C)C (some centres undefined) | 2 | -9 | 7 | -2 | 54* | -1
CCCC[n+]1ccn(C2=C([O-])c3ccccc3C(=O)/C2=N\S(=O)(=O)c2ccccc2)c1 | 5 | 1 | 1 | -3 | 59* | 0
O=C(O)c1cc(-c2ccc(-c3c(-c4ccc5c(c4)OCO5)noc3-c3ccsc3)cc2)nc2ccccc12 | 2 | -2 | 5 | 1 | 94* | -2
Cc1c(OCC(=O)N[C@H](C(=O)O)c2ccccc2)ccc2c3c(c(=O)oc12)CCCC3 | 5 | -3 | -1 | -2 | 13 | 4
COc1ccc(NC(=O)/C(Cl)=C(/Cl)S(=O)(=O)Cc2ccc(C)cc2)cn1 | -3 | 97* | / | / | -14 | /
CC1Oc2ccc(C#N)cc2N(Cc2ccccc2OC(F)(F)F)C1=O (centres undefined) | / | 11 | / | / | / | /
CN1C(=O)/C(=N\OC(=O)c2cccc3ccccc23)c2ccccc21 | 1 | 80* | -4 | -3 | 2 | 1
CC(=O)Nc1nc(-c2ccccc2)c(-c2ccccc2)o1 | 5 | 0 | 6 | -1 | 7 | -2
Cc1cccc(N2CCN(C(=O)C34CC5CC(CC(C5)C3)C4)CC2)c1C | 4 | 0 | 2 | 4 | 83* | 1
O=C(N/N=C/c1ccccc1F)c1ccccc1OCc1ccccc1 | 0 | 107* | 6 | 5 | -5 | 3
C(=N\NC1=NCCN1)/c1ccncc1 | 9 | -1 | 1 | 0 | 1 | 2
O=c1cc(O)c2sc3nc(C(F)(F)F)c4c(c3c2[nH]1)CCCCC4 | 5 | -4 | -6 | -1 | 23 | 1
C#CCOCCOCCOCCNc1nc(N2CCOCC2)nc(N2CCN(C(=O)CCCCCCCCCCNC(=O)Cn3cc(CCCCCN)nn3)CC2)n1 | 1 | -14 | 3 | 0 | / | 1
CCc1ccccc1OCC(=O)NNCC(=O)Nc1cccc(C#N)c1 | 5 | -2 | 2 | -5 | / | 1
O=[N+]([O-])c1cc(S(=O)(=O)C(F)(F)F)ccc1Sc1nc2ccccc2s1 | -1 | 18 | 5 | 0 | 89* | 6
